According to PubChem BioAssay:
“And” between values parts separate entries of the source, which are not always exact repeats. Equal entries are not always repeated. Inconclusive results are not listed. Where a structure was tested more than once in an assay, its records may differ in their call. The source made the active and inactive calls.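 How the source made its calls, unless noted: active means normalized viability below 100% at a tested concentration; inactive means the rest.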

Assays:
[1] = growth inhibition of DIPG glioma cells, dose response, cell-based, SU-DIPG-XVII, MIPE5.0, CellTiter-Glo, qHTS (AID 1347060; cut-off not given, nearly all actives have AC50 up to about 26 µM;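 on AC50: cells exposed to compound for 48 hours before viability readout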); settings: SU-DIPG-XVII viability, CellTiter-Glo ATP luminescence
[2] = growth inhibition of DIPG glioma cells, dose response, cell-based, SU-DIPG-XIII, MIPE4.0, CellTiter-Glo, qHTS (AID 1347061; cut-off not given, nearly all actives have AC50 up to about 37 µM;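 further: cells exposed to compound for 48 hours before readout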); settings: SU-DIPG-XIII viability, CellTiter-Glo ATP luminescence
[3] = growth inhibition of DIPG glioma cells, dose response, cell-based, JHH-DIPG-1, MIPE4.0, CellTiter-Glo, qHTS (AID 1347062; cut-off not given, nearly all actives have AC50 up to about 27 µM;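 on AC50: cells exposed to compound for two days before readout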); settings: JHH-DIPG-1 viability, CellTiter-Glo ATP luminescence
[4] = growth inhibition of DIPG glioma cells, dose response, cell-based, SU-DIPG-XIII, MIPE5.0, CellTiter-Glo, qHTS (AID 1347064; cut-off not given, nearly all actives have AC50 up to about 23 µM;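 on AC50: cells exposed to compound for 48 hours before the viability read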); settings: SU-DIPG-XIII viability, CellTiter-Glo ATP luminescence
[5] = viability loss in pontine glioma line – cell-based, SU-DIPG-XXV, MIPE5.0, CellTiter-Glo, qHTS, dose response (AID 1347065; cut-off not given, nearly all actives have AC50 up to about 26 µM;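 further: cells exposed to compound for 48 hours before ATP readout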); settings: CellTiter-Glo ATP luminescence
[6] = SU-DIPG-VI glioma cell viability, MIPE4.0 library, CellTiter-Glo luminescence, qHTS (AID 1347066; cut-off not given, nearly all actives have AC50 up to about 30 µM;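 further: cells exposed to compound for 48 hours before readout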); settings: CellTiter-Glo ATP luminescence
[7] = JHH-DIPG-1 glioma cell viability, MIPE5.0 library, CellTiter-Glo luminescence, qHTS (AID 1347067; cut-off not given, nearly all actives have AC50 up to about 26 µM;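 further: cells exposed to compound for 48 hours before readout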); settings: JHH-DIPG-1 glioma viability, CellTiter-Glo ATP luminescence
[8] = SU-DIPG-XXV glioma cell viability, MIPE5.0 library, qHTS (AID 1347068; cut-off not given, nearly all actives have IC50 up to about 30 µM;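 on IC50: cells exposed to compound for 48 hours before viability readout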)
[9] = sensitizers of A549 cells to miR-34 induction, primary screen, imaging, A549 dox-inducible miR-34, nuclei and caspase counts (AID 1347080;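 active means compounds whose cell count with miR-34 switched on is under 0.7 times the count with it off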); settings: A549 miR-34 inducible, Hoechst nuclei count, 48 h
[10] = survival rescue of mitochondrial mutant cells in low glucose, primary screen, MELAS cybrids, Rieske KO mouse fibroblasts, CellTiter-Glo (AID 1508586;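 active means mean z-score across replicates of 1.96 or higher in either the MELAS or the Rieske mutant cell line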;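 further: z relative to plate mean and SD of compound and empty wells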)
[11] = LFS_MB_P medulloblastoma growth inhibition, cell-based, chromothripsis tumors, cisplatin or BGB combos (AID 1671449; in the data active means inhibition above about 80%;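 further: cells exposed for 96 hours; 0% = vehicle DMSO and 100% = killing by high DMSO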); settings: LFS_MB_P medulloblastoma cells
[12] = HDN33 neuroblastoma growth inhibition, cell-based, chromothripsis tumors, cisplatin or BGB combos (AID 1671450; in the data active means inhibition above about 80%;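 further: cells exposed to compound for four days; 0% = vehicle DMSO and 100% = cell killing by high DMSO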); settings: HDN33 neuroblastoma cells, stronger effect = higher value
[13] = ICB984 medulloblastoma cell growth inhibition, synergistic combos for chromothripsis tumors, cisplatin or BGB combos (AID 1671451; call rule not given here;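 further: cells exposed for 96 hours before readout; 0% = vehicle DMSO and 100% = killing by high DMSO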); settings: ICB984 medulloblastoma cells, drug combinations, stronger effect = higher value
[14] = HTB85 osteosarcoma cell growth inhibition, synergistic combos for chromothripsis tumors, BGB or cisplatin IC20 combos (AID 1671453; in the data active means inhibition above about 80%;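 further: cells exposed for 96 hours before readout; 0% = vehicle DMSO and 100% = high DMSO killing control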); settings: HTB85 osteosarcoma cells, drug combinations, stronger effect = higher value
[15] = MDA-MB-436 breast carcinoma cell growth inhibition, synergistic combos for chromothripsis tumors, BGB or cisplatin combos (AID 1671458; call rule not given here;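 further: cells exposed for 96 hours; 0% = vehicle DMSO and 100% = killing by high DMSO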); settings: MDA-MB-436 breast carcinoma growth inhibition, drug combinations, stronger effect = higher value
[16] = growth inhibition of BT084 medulloblastoma cells, cell-based, ICGC_MB145, cisplatin and BGB IC40 combos (AID 1671461; in the data active means inhibition above about 80%;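 further: cells exposed to drugs for 96 hours; 0% = vehicle DMSO and 100% = high DMSO full killing control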); settings: drug combinations, stronger effect = higher value
[17] = growth inhibition of RCMB18 medulloblastoma cells, cell-based, cisplatin and BGB IC40 combos (AID 1671462; in the data active means inhibition above about 80%;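 further: cells exposed to compound for four days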); settings: stronger effect = higher value
[18] = modifiers of HSF1 nuclear foci, imaging, Selleck Cancer Library (AID 1347162; in the data active means plate-normalised HSF1 focus index below about 0.46); settings: human cells, at 10 µM; SSMD: measured here: HSF1 foci SSMD mean; cell count: measured here: cell number; plate-normalised HSF1 focus index: stronger effect = lower value
[19] = ovarian cancer cell viability with rucaparib, profiling panel, oncology-focused library, rucaparib conditional (AID 1508598); settings: patient-derived ovarian cancer cells, CellTiter-Glo viability, 144 h, stronger effect = lower value
[20] = stronger effect = lower value, cell number ratio, induced over uninduced
[21] = measured here: relative caspase fold change +Dox/-Dox
[22] = measured here: total cells with miR-34 induction, stronger effect = lower value
[23] = measured here: total cells without miR-34 induction
[24] = MELAS cybrid survival, CellTiter-Glo 48 h, stronger effect = higher value
[25] = Rieske KO mouse fibroblast survival, CellTiter-Glo 72 h

COc1ccc(-c2nc(N3CCOCC3)c3sc(CN(C)c4ncc(C(=O)NO)cn4)cc3n2)cn1
AC50 [1]: 23.5 nM (active) | AC50 [2]: 37.2 nM (active) | AC50 [3]: 13.2 nM (active) | AC50 [4]: 26.3 nM (active) | AC50 [5]: 14.8 nM (active) | AC50 [6]: 2.63 nM (active) | AC50 [7]: 6.62 nM (active) | IC50 [8]: 295 nM (active) | fold change [9, 20]: 1.02 (inactive) | fold change [9, 21]: 0.447 | cell count [9, 22]: 1250 | cell count [9, 23]: 1230 | z-score [10, 24]: -0.053 (inactive) | z-score [10, 25]: -3.69 | inhibition ([11]; at 0.5 µM, stronger effect = higher value): -17.1% (inactive) and 84.7% (active) | inhibition ([11]; measured here: combination with BGB IC20, at 0.005 µM): -19% and -26.8% | inhibition ([11]; measured here: combination with BGB IC40, at 0.005 µM): -13.4% and -10.7% | inhibition ([11]; measured here: combination with BGB IC40, at 0.05 µM): -8.69% and -6.92% | inhibition ([11]; measured here: combination with cisplatin, at 0.5 µM, stronger effect = higher value): -32.9% and 119% | inhibition ([11]; measured here: combination with cisplatin, at 5 µM, stronger effect = higher value): 120% and 126% | inhibition ([12]; BGB combo, at 5 µM): 99.9% and 99.7% | inhibition ([12]; at 0.5 µM): 98.9% (active) and 93.4% (active) | inhibition ([12]; cisplatin combo, at 5 µM): 99.9% | inhibition ([12]; measured here: with BGB IC20 combination, at 0.5 µM): 97.8% and 90.5% | inhibition ([12]; measured here: with cisplatin IC20 combination, at 0.5 µM): 99.5% and 96.1% | inhibition ([12]; single agent, at 5 µM): 99.9% | inhibition ([13]; BGB IC20 combo, at 0.005 µM): 85.9% and 87.2% | inhibition ([13]; BGB IC40 combo, at 0.005 µM): 93.2% and 94% | inhibition ([13]; BGB IC40 combo, at 0.05 µM): 101% | inhibition ([13]; at 0.5 µM): -8.74% (inactive) and -32% (inactive) | inhibition ([13]; cisplatin combo, at 0.05 µM): 101% | inhibition ([13]; cisplatin combo, at 0.5 µM): 10.9% and -33% | inhibition ([13]; cisplatin combo, at 5 µM): 21.2% and -18.3% | inhibition ([13]; measured here: 5 uM single agent, at 5 µM): 1.99% and 3.43% | inhibition ([14]; at 0.5 µM): 99.5% (active) and 95.4% (active) | inhibition ([14]; measured here: with BGB IC20, at 0.5 µM): 99.5% and 93.3% | inhibition ([14]; measured here: with BGB IC20, at 5 µM): 99.8% and 99.9% | inhibition ([14]; measured here: with cisplatin IC20, at 0.5 µM): 99.9% | inhibition ([14]; measured here: with cisplatin IC20, at 5 µM): 100% and 99.9% | inhibition ([14]; single agent, at 5 µM): 99.9% | inhibition ([15]; at 0.5 µM): 55.1% (inactive) and 39.3% (inactive) | inhibition ([15]; measured here: BGB combination, at 0.5 µM): 45.2% and 33.3% | inhibition ([15]; measured here: BGB combination, at 5 µM): 89.9% and 80.2% | inhibition ([15]; measured here: cisplatin combination, at 0.5 µM): 50.8% and 33.9% | inhibition ([15]; measured here: cisplatin combination, at 5 µM): 91.2% and 86.1% | inhibition ([16]; at 0.5 µM): 84.3% (active) and 90.7% (active) | inhibition ([16]; cisplatin combination, at 0.5 µM): 99.6% and 101% | inhibition ([16]; cisplatin combination, at 5 µM): 102% and 106% | inhibition ([16]; measured here: BGB IC40 combination 0.05 uM, at 0.05 µM): 55.4% and 3.88% | inhibition ([16]; single agent, at 5 µM): 109% and 106% | inhibition ([17]; at 0.5 µM): 90.3% (active) and 89.8% (active) | inhibition ([17]; cisplatin combo, at 5 µM): 97.3% and 101% | inhibition ([17]; measured here: BGB IC40 combination, at 0.05 µM): 42.1% and 41.3% | inhibition ([17]; measured here: combination with cisplatin, at 0.5 µM): 91.8% and 91.3% | inhibition ([17]; single agent, at 5 µM): 98.7% and 99.3%

C[C@H](CCC(=O)O)[C@H]1CCC2C3C[C@H](O)[C@@H]4C[C@H](O)CC[C@]4(C)C3CC[C@@]21C (stereo partly specified)
outcome [1]: inactive | outcome [2]: inactive | outcome [3]: inactive | outcome [4]: inactive | outcome [5]: inactive | outcome [6]: inactive | outcome [7]: inactive | outcome [8]: inactive

OCCn1cc(-c2cnc3nnn(Cc4ccc5ncccc5c4)c3n2)cn1
outcome [1]: inactive | outcome [2]: inactive | outcome [3]: inactive | outcome [4]: inactive | outcome [5]: inactive | outcome [7]: inactive | outcome [8]: inactive | fold change [9, 20]: 0.95 (inactive) | fold change [9, 21]: 1.2 | cell count [9, 22]: 7870 | cell count [9, 23]: 8280 | SSMD [18]: 2.68 | cell count [18]: 7630 | plate-normalised HSF1 focus index [18]: 1.17 (inactive) | z-score [10, 24]: -0.449 (inactive) | z-score [10, 25]: 0.57 | viability ([19]; at 0.000305 µM, OCI-C5x cells, with rucaparib 10 µM, 100% = cells with rucaparib alone): 111% (inactive) | viability ([19]; at 0.000305 µM, OCI-C5x cells, without rucaparib): 109% (inactive) | viability ([19]; at 0.000305 µM, OCI-P5x cells, with rucaparib 20 µM, 100% = cells with rucaparib alone): 99.5% (active) | viability ([19]; at 0.000305 µM, OCI-P5x cells, without rucaparib): 102% (inactive) | viability ([19]; at 0.00122 µM, OCI-C5x cells, with rucaparib 10 µM, 100% = cells with rucaparib alone): 118% (inactive) | viability ([19]; at 0.00122 µM, OCI-C5x cells, without rucaparib): 110% (inactive) | viability ([19]; at 0.00122 µM, OCI-P5x cells, with rucaparib 20 µM, 100% = cells with rucaparib alone): 106% (inactive) | viability ([19]; at 0.00122 µM, OCI-P5x cells, without rucaparib): 105% (inactive) | viability ([19]; at 0.00488 µM, OCI-C5x cells, with rucaparib 10 µM, 100% = cells with rucaparib alone): 119% (inactive) | viability ([19]; at 0.00488 µM, OCI-C5x cells, without rucaparib): 113% (inactive) | viability ([19]; at 0.00488 µM, OCI-P5x cells, with rucaparib 20 µM, 100% = cells with rucaparib alone): 102% (inactive) | viability ([19]; at 0.00488 µM, OCI-P5x cells, without rucaparib): 102% (inactive) | viability ([19]; at 0.0195 µM, OCI-C5x cells, with rucaparib 10 µM, 100% = cells with rucaparib alone): 118% (inactive) | viability ([19]; at 0.0195 µM, OCI-C5x cells, without rucaparib): 112% (inactive) | viability ([19]; at 0.0195 µM, OCI-P5x cells, with rucaparib 20 µM, 100% = cells with rucaparib alone): 102% (inactive) | viability ([19]; at 0.0195 µM, OCI-P5x cells, without rucaparib): 99.8% (active) | viability ([19]; at 0.0781 µM, OCI-C5x cells, with rucaparib 10 µM, 100% = cells with rucaparib alone): 124% (inactive) | viability ([19]; at 0.0781 µM, OCI-C5x cells, without rucaparib): 117% (inactive) | viability ([19]; at 0.0781 µM, OCI-P5x cells, with rucaparib 20 µM, 100% = cells with rucaparib alone): 102% (inactive) | viability ([19]; at 0.0781 µM, OCI-P5x cells, without rucaparib): 101% (inactive) | viability ([19]; at 0.313 µM, OCI-C5x cells, with rucaparib 10 µM, 100% = cells with rucaparib alone): 126% (inactive) | viability ([19]; at 0.313 µM, OCI-C5x cells, without rucaparib): 118% (inactive) | viability ([19]; at 0.313 µM, OCI-P5x cells, with rucaparib 20 µM, 100% = cells with rucaparib alone): 102% (inactive) | viability ([19]; at 0.313 µM, OCI-P5x cells, without rucaparib): 106% (inactive) | viability ([19]; at 1.25 µM, OCI-C5x cells, with rucaparib 10 µM, 100% = cells with rucaparib alone): 124% (inactive) | viability ([19]; at 1.25 µM, OCI-C5x cells, without rucaparib): 113% (inactive) | viability ([19]; at 1.25 µM, OCI-P5x cells, with rucaparib 20 µM, 100% = cells with rucaparib alone): 101% (inactive) | viability ([19]; at 1.25 µM, OCI-P5x cells, without rucaparib): 99.8% (active) | viability ([19]; at 5 µM, OCI-C5x cells, with rucaparib 10 µM, 100% = cells with rucaparib alone): 148% (inactive) | viability ([19]; at 5 µM, OCI-C5x cells, without rucaparib): 123% (inactive) | viability ([19]; at 5 µM, OCI-P5x cells, with rucaparib 20 µM, 100% = cells with rucaparib alone): 97.4% (active) | viability ([19]; at 5 µM, OCI-P5x cells, without rucaparib): 94.2% (active)
